An excerpt weighted towards active compounds, which were near 18% of everything screened.
TDP1 block: qHTS Assay for Inhibitors of Tyrosyl-DNA Phosphodiesterase (TDP1). Tyrosyl-DNA phosphodiesterase 1 (Homo sapiens), Q9NUW8. recombinant TDP1, AlphaScreen DNA substrate cleavage. Potency, µM (titrated, usually from 130 µM), most hits filed as inhibitors. 0.28% of 350,000 active; further: nearly all actives have a fitted effect of over 40% in size
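Enzyme-compound mixtures sat 15 min at room temperature, followed by a 5 min reaction with 15 nM final substrate and 10 min with AlphaScreen beads. Recombinant human Tdp1 was used at 1 nM final.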
CtBP-E1A inh: qHTS Assay for Inhibitors of the CtBP/E1A Interaction; CtBP / adenovirus E1A interaction (AlphaScreen); AlphaScreen GST-E1A/His-CtBP binding, 1536-well; stronger effect = lower value; activity change, % (concentration not given with the values); 0.49% of 340,000 active; AID 651724, 2012; in the data active means activity change below about -65%; inconclusive means mostly about -30% to -63%
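Protein mix (5X: 125 nM each GST-E1A, His-CtBP) was incubated with pinned compound 2 h at 37 deg C in dark, in 50 mM Tris pH 8.0 buffer with 300 mM NaCl. Glutathione donor and nickel acceptor beads followed; AlphaScreen signal read after 1 h.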
IL1B secr inh: qHTS for Inhibitors of Inflammasome Signaling: IL-1-beta AlphaLISA Primary Screen; activity change, % at 57.5 µM; 4.7% of 360,000 active; THP-1 LPS/ATP IL-1B secretion, AlphaLISA, 16 h; stronger effect = lower value; AID 743279, 2014; in the data active means activity change below about -50%; inconclusive means mostly about -30% to -49%
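Secreted IL-1B measured by AlphaLISA bead assay after 16 h compound exposure of THP-1 cells; compounds (final up to 57.5 uM) added 1 h before LPS (250 ng/mL) and ATP (1.25 mM) stimulation; lower signal means less secretion.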
DT40 TDP1 CPT: qHTS for Inhibitors of human tyrosyl-DNA phosphodiesterase 1 (TDP1): qHTS in cells in presence of CPT; Potency, µM (series often up to 46.2 µM), hits mostly inhibitors; AID 686979, 2013; chicken DT40 Tdp1-/-;hTDP1 cells + 20 nM CPT, ATP luminescence, 48 h; 12% of 420,000 active; further: nearly all actives have a fitted effect of over 55% in size
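Cell growth measured by CellTiter-Glo luminescence after a minimum 48 h, 37 C compound exposure with 20 nM CPT in Tdp1-knockout DT40 cells stably expressing hTDP1, seeded 400/well; qHTS titration format.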
TDP1 cell noCPT: qHTS for Inhibitors of human tyrosyl-DNA phosphodiesterase 1 (TDP1): qHTS in cells in absence of CPT. 15% of 420,000 active. DT40 Tdp1-/- hTDP1 cells, no CPT, ATP luminescence, 48 h. AID 686978, 2013. Potency, µM (top dose mostly 46.2 µM), usual class: inhibitors; further: nearly all actives have a fitted effect of over 55% in size
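Chicken DT40 Tdp1-/- cells complemented with human TDP1, screened without camptothecin (DMSO vehicle only), 400 cells/well. Compounds pin-transferred, cells incubated at 37 °C for at least 48 hr. Growth read as ATP-dependent luminescence (CellTiter-Glo, 30 min at RT).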
Six1-Eya2 blk: qHTS Assay for Inhibitors of the Six1/Eya2 Interaction; activity change, % (concentration not given with the values); 0.56% of 360,000 active; AlphaScreen GST-Six1/His-Eya2 binding, biochemical; stronger effect = lower value; Homeobox protein SIX1 (Homo sapiens) + Protein phosphatase EYA2 (Homo sapiens), …; in the data active means activity change below about -65%; inconclusive means mostly about -30% to -63%
Target sequence (O00167 whole entry, looked up): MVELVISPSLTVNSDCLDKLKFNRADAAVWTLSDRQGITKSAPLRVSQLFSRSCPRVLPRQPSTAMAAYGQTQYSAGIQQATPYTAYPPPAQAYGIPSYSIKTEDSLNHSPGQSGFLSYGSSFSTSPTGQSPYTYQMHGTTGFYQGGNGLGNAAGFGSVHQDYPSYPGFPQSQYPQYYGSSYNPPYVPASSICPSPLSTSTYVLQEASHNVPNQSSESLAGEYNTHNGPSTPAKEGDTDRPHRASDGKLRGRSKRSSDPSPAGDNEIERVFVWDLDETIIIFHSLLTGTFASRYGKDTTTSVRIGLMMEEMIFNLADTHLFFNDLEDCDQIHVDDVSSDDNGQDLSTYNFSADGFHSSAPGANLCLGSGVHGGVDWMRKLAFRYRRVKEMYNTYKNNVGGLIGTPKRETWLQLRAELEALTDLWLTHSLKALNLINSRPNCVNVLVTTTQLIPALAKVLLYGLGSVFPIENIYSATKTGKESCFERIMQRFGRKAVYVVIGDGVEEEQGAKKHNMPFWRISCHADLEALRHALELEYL
Target sequence (Q15475 whole entry, looked up): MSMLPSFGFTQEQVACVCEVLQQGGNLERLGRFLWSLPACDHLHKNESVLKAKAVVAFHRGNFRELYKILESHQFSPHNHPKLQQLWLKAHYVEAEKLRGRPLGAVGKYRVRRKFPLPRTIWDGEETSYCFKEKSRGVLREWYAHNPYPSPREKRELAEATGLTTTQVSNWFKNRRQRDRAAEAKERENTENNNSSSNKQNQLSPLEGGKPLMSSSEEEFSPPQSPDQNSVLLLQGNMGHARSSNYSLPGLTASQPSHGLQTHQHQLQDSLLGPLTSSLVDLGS
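AlphaScreen with GST-Six1 and His-Eya2 (5X mix: 250 nM and 500 nM), glutathione donor and nickel acceptor beads; buffer 50 mM Tris pH 8.0, 300 mM NaCl, 1 mM TCEP; 1 h at 37 C in the dark.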
A number is an active result; - = inactive; ? = inconclusive; . = no result shown; [ ] = dose if it differs, or a comment. Unless noted, the call rests on the fitted dose curve; in most records, active means well fitted curve in the direction sought with a large enough effect; inconclusive means small, poorly fitted or top-dose-only effect, or another doubt; inactive means no such curve, though single readings can be large; an effect the other way counts as inactive or inconclusive.

SMILES	TDP1 block	CtBP-E1A inh	IL1B secr inh	DT40 TDP1 CPT	TDP1 cell noCPT	Six1-Eya2 blk
CSC[C@H]1CN(CCc2ccccc2)C(=O)[C@@H]1CC(=O)Nc1ccc(Br)cc1	.	-	-	?	?	-
CCCCN(CC)C(=O)c1cc2c(=O)[nH]c3ccc(C)cc3c2s1	.	-	-	?	?	-
N/C(Cc1ccc([N+](=O)[O-])cc1)=N\OC(=O)c1ccc2ccccc2c1	-	-	-	9.2µM	?	-
O=C(O)/C=C1\CCCc2ccccc2[C@H]1O	-	.	.	-	-	.
COc1ccc(Cc2c(-c3ccc(OC)c(OC)c3)nc3ccc(C)cn23)c(C)c1	.	-	-	?	16.4µM	-
Cc1ccc(OCC(=O)NNC(=S)NC(=O)c2ccc(Br)o2)c(C)c1	-	-	-	?	13µM	-
CC(C)(C)OC(=O)N(Cc1ccccc1)Cc1cccc(OCc2cccc(NC(=O)c3ccccc3)c2)c1	.	-	-	23µM	23µM	-
Cc1ccc(C)c(N2CCN(C(=O)c3ccc(-c4nc(COc5ccccc5)c(C)o4)cc3)CC2)c1	-	.	.	23.1µM	14.6µM	.
CCOc1ccc(C(=O)Nc2ccc3c(c2)OCCO3)cc1Br	-[12.3 µM]	.	.	?	?	.
COc1ccc(C2CC(c3ccccc3)=NN2S(=O)(=O)c2ccccc2)cc1 (stereo not given)	.	-	-	7.3µM	4.6µM	-
CNC(=O)CS(=O)(=O)CC(=O)Nc1cc(OC(C)C)c(Cl)cc1Cl	.	-	-	-	-	-
Cc1c(/C=C/c2ccnc3ccccc23)ccc(N(C)C)c1C	.	.	.	?	11.2µM	.
O=C(O)c1ccccc1-c1ccc(C=c2sc3nc4cc(Br)cnc4n3c2=O)o1	.	?	-	?	?	-69
NC(=S)NN=Cc1nccc2c(C(F)(F)C(F)(F)C(F)(F)F)cccc12	.	-	-	0.016µM	0.52µM	-
Cc1ccc(-c2ccc(=O)n(CCC(=O)N3CCN(Cc4ccccc4)CC3)n2)cc1	.	-	-	-	?	-
COc1ccc(CN2C(=O)c3ccccc3C(/C=N\OCc3ccc(C)cc3)C2=O)cc1 (stereo not given)	-	-	-	21µM	21µM	-
Cc1cc(C[n+]2ccsc2N)c2ncccc2c1	-	.	-	?	?	-
COc1cc(-c2cc(OC)c3c(C)oc(C)c3c(=O)c2)ccc1OC(=O)c1ccccc1C	-	.	.	5.17µM	8.2µM	.
COc1ccc2nc(C)cc(Nc3ccc(N4CCN(C)CC4)cc3)c2c1	.	.	-105.5	4.61µM	3.26µM	-
O=C(/C=C/c1cccc(Cl)c1)c1nc2ccccc2[nH]1	-	-	-	12µM	9.2µM	-
CC(=O)N1CCc2cc(S(=O)(=O)NC(CC(C)C)C(=O)Nc3cc(C)cc(C)c3)ccc21 (stereo not given)	-	.	.	-	-	.
O=C(N/N=C/c1ccccn1)c1ccc(Cl)c(Cl)c1	-	.	.	.	.	.
NS(=O)(=O)c1cccc(NC(=O)CSc2nnc(-c3ccccc3)o2)c1	-	-	-	-	-	-
COc1ccc(C(=O)C2CCCN(C3Cc4ccccc4C3)C2)c(OC)c1 (stereo not given)	-	-	-	21µM	10µM	-
COc1cc(NC(=O)c2ccc(NC(=O)N3CCSc4ncccc43)cc2)cc(OC)c1	-	.	.	15µM	13µM	.

Screens (PubChem BioAssay)
